# Reference: PubChem BioAssay AID492949 (National Center for Advancing Translational Sciences (NCATS), 2010)
# Inconclusive results are not listed. A call without a number means that no potency is given here. Active and inactive are the calls of the source. Calls follow the shape of the dose curve; as a rule, active = well fitted activation curve with a large enough effect; inconclusive = small, poorly fitted or top-dose-only effect; inactive = no such curve, though single readings can be large or run the other way.
# Target: Relaxin receptor 1 (Homo sapiens) (UniProt Q9HBX9)
# Sequence (Q9HBX9 whole entry, looked up): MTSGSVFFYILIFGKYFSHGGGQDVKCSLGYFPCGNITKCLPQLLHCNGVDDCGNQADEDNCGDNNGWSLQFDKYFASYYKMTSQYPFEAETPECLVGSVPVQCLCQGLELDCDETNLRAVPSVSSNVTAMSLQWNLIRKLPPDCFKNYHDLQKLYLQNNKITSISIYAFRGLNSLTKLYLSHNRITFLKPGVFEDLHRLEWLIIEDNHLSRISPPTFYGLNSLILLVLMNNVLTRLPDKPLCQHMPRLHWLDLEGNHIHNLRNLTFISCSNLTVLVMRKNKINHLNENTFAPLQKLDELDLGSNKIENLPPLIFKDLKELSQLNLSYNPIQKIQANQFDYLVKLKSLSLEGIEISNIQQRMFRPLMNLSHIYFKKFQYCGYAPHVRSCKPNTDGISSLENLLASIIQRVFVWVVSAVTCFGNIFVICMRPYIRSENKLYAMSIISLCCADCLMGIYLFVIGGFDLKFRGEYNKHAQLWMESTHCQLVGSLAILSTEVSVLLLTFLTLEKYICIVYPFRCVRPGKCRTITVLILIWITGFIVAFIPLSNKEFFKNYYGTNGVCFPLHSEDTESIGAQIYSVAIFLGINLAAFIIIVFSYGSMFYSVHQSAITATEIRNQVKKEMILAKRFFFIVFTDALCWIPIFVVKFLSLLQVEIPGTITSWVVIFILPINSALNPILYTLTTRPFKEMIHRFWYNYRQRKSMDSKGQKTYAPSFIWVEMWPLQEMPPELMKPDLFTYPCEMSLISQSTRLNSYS
# Assay: qHTS Assay for Agonists of the Relaxin Receptor RXFP1: THP1 Hit Validation; also: nearly all actives have a fitted effect of over 60% in size
# Excerpt: The relaxin hormone is involved in the variety of biological functions in normal tissues and diseases. The role of relaxin is well-established in female reproduction and parturition, mammary gland and endometrial development, maintenance of myometrial quiescence during pregnancy. Relaxin signaling through its G protein-coupled receptor (GPCR) RXFP1 results in ECM remodeling through regulation of collagen deposition, cell invasiveness, proliferation and overall tissue homeostasis. […] Recombinant human relaxin (rhRlx) is currently being tested in clinical trials as a protective agent in congestive heart failure, in treating severe preeclampsia, and as an anti-fibrotic agent in systemic sclerosis.
# Upon relaxin binding RXFP1 activation leads to the activation of adenylate cyclase (AC) via Gs. cAMP will activate PKA, which phosphorylates many signaling proteins. Thus, detection of cAMP increase is an easy and reliable indication of relaxin receptor activation. […] RXFP1 activation was assayed by changes in cAMP levels as detected with a time-resolved fluorescence energy transfer (TR-FRET) cAMP detection kit. […]
# This is a cell-based assay for cAMP second messenger response to screen for agonists of the RXFP1 receptor. […] The cells were lysed and the cAMP levels were measured with a TR-FRET cAMP kit. […] The EC50 values were determined from concentration-response data modeled with the standard Hill equation […]
# Potency is read from the fitted curve at half-maximal effect.
row,Compound,Potency
1,CCC(Oc1cc(Cl)ccc1Cl)C(=O)N1CCC2(CC1)OCCO2 (configuration not stated),inactive
2,O=c1[nH]c(O)c(N=Nc2ccc([N+](=O)[O-])cc2)c(=O)[nH]1,11 µM (active)
